The record followed here is PubChem BioAssay.

The nature of assay [1]: inhibitors of TNFa-induced NFkB p65 translocation, primary screen, imaging, HUVEC, MLSMR starter and 10KST1 sets (AID 438).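 For inhibition: signal is the nuclear over cytoplasmic p65 intensity ratio per well.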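 Note: compound added about 3h40 before a 20 min TNFalpha stimulation.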 The settings on record: HUVEC TNFa-induced p65 nuclear translocation; cell count: measured here: nuclei count (cytotoxicity indicator), at 2.08 µM; inhibition: at 2 µM, stronger effect = higher value, 0% TNFa-plus-vehicle, 100% no-TNFa wells.
Assay [2] in a line: inhibitors of mutant huntingtin aggregation, primary screen, imaging, exon1htt(103Q)mCFP cells, high-content imaging (AID 483;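 active = visual image review flags a hit and inhibition of aggregation exceeds 20%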;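 note: compound exposure lasted 3 days before fixation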;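 for nuclei count: percent of the per-plate median nuclei count of sample wells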). The settings on record: exon1htt(103Q)mCFP cell line, aggregate imaging, at 2 µM; inhibition of aggregation: stronger effect = higher value; nuclei count: measured here: cell count, toxicity.
A short description of assay [3]: inhibitors of E-selectin induction by TNFa, primary screen, imaging, HUVEC, immunofluorescence, MLSMR starter and 10KST1 sets (AID 487;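 active = visually confirmed hit in the image check and inhibition above 20%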;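 for inhibition: signal is fraction of cell area covered by stained E-selectin grains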;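 for nuclei count: 100% = median nuclei count of all wells on the same plate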). The following applies: HUVEC TNFalpha-induced E-selectin immunofluorescence imaging, at 2 µM; inhibition: stronger effect = higher value; nuclei count: measured here: cell number, toxicity.
Assay [4] concerns the target Voltage-gated potassium channel subunit beta-2 (Rattus norvegicus) (UniProt P62483). The assay can be described thus: KvBeta enzyme negative modulators, primary screen, biochemical, NADPH fluorescence (AID 622;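 active = fluorescence slope higher than the sample average by over 3 SD, cut at about -0.22 in these data, passing the limit was not always enough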;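 note: slope of raw intensity against log time taken from 70 to 1610 s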). The following applies: recombinant KvBeta, 4-cyanobenzaldehyde reduction, at 10 µM, stronger effect = higher value.
For assay [5] the target is unchanged. The assay can be described thus: KvBeta positive modulators, primary screen, biochemical, NADPH fluorescence (AID 623;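 active = NADPH fluorescence slope more negative than the mean of all samples by about 3 SD, 99.7% confidence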;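 note: fluorescence intensity change per second fitted from 20 to 320 s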). The following applies: Recombinant KvBeta, NADPH fluorescence decrease slope, 10 min; at 10 µM; stronger effect = lower value.
In assay [6] the target is Alpha-2C adrenergic receptor (Homo sapiens) (UniProt P18825). The assay can be described thus: modulators of alpha2C/GIRK thallium flux, primary screen, cell-based, HEK293 alpha2C/GIRK1/2 (AID 624;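 active = fluorescence slope after compound addition differing from the mean of all screened samples at 99.7% confidence, in either direction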;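 note: slope of fluorescence ratio to pre-addition baseline per second over 15 to 24 s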). The following applies: thallium flux BTC fluorescence, at 10 µM, actives lie on both sides.
The nature of assay [7]: inhibitors of Sendai virus-induced IRF3 signaling, primary screen, TLR/RLR signaling modifier project, cell-based, Sendai virus stimulus, luciferase, 10K MLSCN set (AID 602276;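 active = inhibition at or above 50% at 10 µM; inactive = inhibition below 50%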;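 note: firefly luciferase from ISG56 promoter only with Renilla not read in this screen; 0% = Sendai virus plus DMSO and 100% = medium plus DMSO without virus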). The settings on record: HEK293 RL24 IRF3 luciferase reporter, at 10 µM, stronger effect = higher value. In general terms: A reporter such as luciferase makes a cellular process visible.
Assay [8] in a line: inhibitors of poly I:C-induced TLR3 signaling, primary screen, cell-based, poly I:C stimulus, luciferase, 10K MLSCN set (AID 602277;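 active = inhibition of the reporter signal at or above 50%; inactive = inhibition below 50%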). The settings on record: HEK293-TLR3 RL24 IRF3 luciferase reporter, at 10 µM, stronger effect = higher value.

Calls of active or inactive are those of the source.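 Rule for the calls, unless noted: active = inhibition above 20% together with a positive visual image hit; inconclusive = visual image hit but inhibition not above 20%; inactive = no visual image hit.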

Sequence of Voltage-gated potassium channel subunit beta-2 (Rattus norvegicus) (P62483 whole entry, looked up): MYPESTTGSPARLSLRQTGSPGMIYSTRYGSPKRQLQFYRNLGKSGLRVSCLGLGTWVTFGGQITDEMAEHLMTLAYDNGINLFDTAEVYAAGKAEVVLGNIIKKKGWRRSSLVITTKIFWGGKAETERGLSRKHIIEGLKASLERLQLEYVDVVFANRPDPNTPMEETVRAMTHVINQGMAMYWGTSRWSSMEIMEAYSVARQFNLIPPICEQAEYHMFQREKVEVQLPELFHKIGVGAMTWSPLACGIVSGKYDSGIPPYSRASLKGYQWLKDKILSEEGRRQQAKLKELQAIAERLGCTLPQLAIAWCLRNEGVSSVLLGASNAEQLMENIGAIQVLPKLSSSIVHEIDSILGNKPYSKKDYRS
Sequence of Alpha-2C adrenergic receptor (Homo sapiens) (P18825 whole entry, looked up): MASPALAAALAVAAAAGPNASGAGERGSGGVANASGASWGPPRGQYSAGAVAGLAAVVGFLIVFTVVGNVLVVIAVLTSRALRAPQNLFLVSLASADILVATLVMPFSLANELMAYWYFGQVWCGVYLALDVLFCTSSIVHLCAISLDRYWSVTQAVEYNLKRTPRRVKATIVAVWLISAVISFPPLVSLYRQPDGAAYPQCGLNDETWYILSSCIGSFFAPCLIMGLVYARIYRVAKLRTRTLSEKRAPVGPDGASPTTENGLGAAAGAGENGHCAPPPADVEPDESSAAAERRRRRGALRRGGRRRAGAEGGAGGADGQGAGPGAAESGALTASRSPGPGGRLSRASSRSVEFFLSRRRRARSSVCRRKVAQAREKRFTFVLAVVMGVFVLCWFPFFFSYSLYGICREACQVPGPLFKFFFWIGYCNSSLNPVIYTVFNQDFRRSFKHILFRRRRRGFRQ

The term inhibition denotes the drop in the measured response relative to a control, in per cent. In the case of `COc1ccc(N2CCN(c3ccc(NC(=O)C4CCCCC4)cc3C#N)CC2)cc1`, the cell count in assay [1] was found to be 676. For the same molecule, the inhibition was -0.6% (inactive) in assay [1], -14.3% (inactive) in assay [3], 4.18% (inactive) in assay [7] and 7.51% (inactive) in assay [8]. The inhibition of aggregation in assay [2] was -30.8% (inactive). In addition, the nuclei count in assay [2] is 104%; in assay [3] it was 121%. Also, in assay [4], the fluorescence slope is -0.586 (inactive). The NADPH fluorescence slope in assay [5] is -1.7e-05 (inactive). Further, the slope in assay [6] was 0.00529 (inactive).
For the molecule `Cc1cccc(NC(=O)C2CCCN2C(=O)OCC(C)C)c1C` (centres undefined), in assay [1], the cell count came out at 728. The inhibition in assay [1] was -6.9% (inactive); in assay [3], -120% (inactive); in assay [7], 5.88% (inactive); in assay [8], 14.1% (inactive). For the same molecule, in assay [2], the inhibition of aggregation is -27.8% (inactive). Further, the values for the nuclei count in assay [2] and in assay [3] were 109% and 119%, respectively. Moreover, the fluorescence slope in assay [4] was -0.322 (inactive). Also, the NADPH fluorescence slope in assay [5] is -6.4e-05 (inactive). In addition, in assay [6], the slope was 0.00484 (inactive).
On to `Cc1ccc(C(c2sc3nc(C)nn3c2O)N2CC(C)OC(C)C2)cc1` (centres undefined), for which the cell count in assay [1] amounted to 213. Besides, the inhibition is -3.9% (inactive) in assay [1], -23.9% (inactive) in assay [3], 16.3% (inactive) in assay [7] and 29.9% (inactive) in assay [8]. Besides, the inhibition of aggregation in assay [2] was -30.3% (inactive). Moreover, the nuclei count in assay [2] is 110%; in assay [3] it was 108%. Also, in assay [4], the fluorescence slope is -0.44 (inactive). In assay [5], the NADPH fluorescence slope was -5.9e-05 (inactive). Also, the slope in assay [6] is 0.00489 (inactive).
On to `CCCn1c(OC)nc2c1c(=O)n(C)c(=O)n2C`, for which the cell count in assay [1] was 660. Moreover, the inhibition is -3.7% (inactive) in assay [1], -34.6% (inactive) in assay [3], 15.2% (inactive) in assay [7] and 33.4% (inactive) in assay [8]. In addition, the inhibition of aggregation in assay [2] is 2.9% (inactive). The nuclei count was determined as 104% in assay [2] and 124% in assay [3]. Further, the fluorescence slope in assay [4] is -0.426 (inactive). Moreover, the NADPH fluorescence slope in assay [5] is -5.4e-05 (inactive). Moreover, the slope in assay [6] was 0.00615 (inactive).
Consider `CCOc1cc(S(=O)(=O)N2CCC(Cc3ccccc3)CC2)c(OCC)cc1-n1cnnn1`, for which the cell count in assay [1] worked out at 517. Further, the inhibition was 1.9% (inactive) in assay [1], -119% (inactive) in assay [3], -0.144% (inactive) in assay [7] and 10.4% (inactive) in assay [8]. Further, the inhibition of aggregation in assay [2] is -5.6% (inactive). Further, the nuclei count in assay [2] was determined as 103%; in assay [3], 178%. In assay [4], the fluorescence slope is -0.613 (inactive). Besides, in assay [5], the NADPH fluorescence slope was 9.5e-06 (inactive). The slope in assay [6] was 0.0103 (inactive).
`Cc1ccc2c(c1)CCCN2C(=O)Nc1ccc2c(c1)OCO2`: in assay [1], the cell count is 365. Besides, the inhibition was -0.8% (inactive) in assay [1], -34.4% (inactive) in assay [3], 13.6% (inactive) in assay [7] and 14.5% (inactive) in assay [8]. In addition, in assay [2], the inhibition of aggregation was -9.3% (inactive). Further, the nuclei count in assay [2] and in assay [3] was 102% each time. The fluorescence slope in assay [4] was -0.592 (inactive). Besides, the NADPH fluorescence slope in assay [5] was -4.4e-05 (inactive). Also, the slope in assay [6] is 0.00347 (inactive).
Turning to `COCCNS(=O)(=O)c1cc(F)ccc1OC`, the cell count in assay [1] was found to be 782. The inhibition in assay [1] was -6.6% (inactive); in assay [3] it was -62.4% (inactive); in assay [7] it was -4.54% (inactive); in assay [8], 25.9% (inactive). The inhibition of aggregation in assay [2] is -2.8% (inactive). Further, the results for the nuclei count in assay [2] and in assay [3] were 113% and 111%, respectively. The fluorescence slope in assay [4] was -0.481 (inactive). The NADPH fluorescence slope in assay [5] is -3.4e-05 (inactive). Moreover, in assay [6], the slope was 0.00632 (inactive).
Turning to `COc1ccc(C2c3c(oc4ccccc4c3=O)C(=O)N2Cc2ccncc2)cc1OC` (centres undefined), in assay [1], the cell count is 665. Besides, the inhibition in assay [1] is -2.6% (inactive); in assay [3] it was -9.9% (inactive); in assay [7], 14.3% (inactive); in assay [8], 18.9% (inactive). For the same molecule, in assay [2], the inhibition of aggregation was -6.6% (inactive). Further, the nuclei count is 108% in assay [2] and 115% in assay [3]. Besides, in assay [4], the fluorescence slope is -0.315 (inactive). Also, the NADPH fluorescence slope in assay [5] is -4.9e-05 (inactive). The slope in assay [6] was 0.00493 (inactive).
On to `CCOc1ccc(-c2c(C#N)c(N)nc3c2c(=O)n(C)c(=O)n3C)cc1OC`, for which the cell count in assay [1] was 702. Also, the inhibition in assay [1] is -1.1% (inactive); in assay [3], -7.5% (inactive); in assay [7], 14.3% (inactive); in assay [8], 16.4% (inactive). Moreover, the inhibition of aggregation in assay [2] is 7.8% (inactive). In addition, the nuclei count in assay [2] came to 108%; in assay [3], 103%. Further, in assay [4], the fluorescence slope was -0.486 (inactive). For the same molecule, the NADPH fluorescence slope in assay [5] is -5.7e-05 (inactive). Besides, in assay [6], the slope is 0.00459 (inactive).
With `C=CCc1cccc2cc(C(=O)NCc3cccnc3)c(=O)oc12`, in assay [1], the cell count was 329. Further, the inhibition in assay [1] was 3.5% (inactive); in assay [3], 4.6% (inactive); in assay [7], -3.91% (inactive); in assay [8], 20.3% (inactive). For the same molecule, the inhibition of aggregation in assay [2] is -4.3% (inactive). For the same molecule, the nuclei count turned out to be 101% in assay [2] and 117% in assay [3]. Further, the fluorescence slope in assay [4] is -0.437 (inactive). For the same molecule, in assay [5], the NADPH fluorescence slope was 1.5e-05 (inactive). For the same molecule, in assay [6], the slope is 0.00312 (inactive).
On to `O=S(=O)(c1ccc(-c2csc(-c3cccnc3)n2)cc1)N1CCCCC1`, for which the cell count in assay [1] is 372. Also, the inhibition in assay [1] is -1.7% (inactive); in assay [3] it was -30.5% (inactive); in assay [7], -0.353% (inactive); in assay [8], -37.2% (inactive). Further, the inhibition of aggregation in assay [2] is -2% (inactive). The results for the nuclei count in assay [2] and in assay [3] were 102% and 116%, respectively. Also, in assay [4], the fluorescence slope was -0.604 (inactive). Moreover, the NADPH fluorescence slope in assay [5] is -9e-06 (inactive). In assay [6], the slope is 0.0051 (inactive).
Regarding `Cn1c(CNc2nc(-c3ccccc3)cs2)nnc1SCC(=O)N1CCc2ccccc21`, the cell count in assay [1] came to 628. Besides, the inhibition in assay [1] is 11.1% (inactive); in assay [3] it was -65.9% (inactive); in assay [7], -7.07% (inactive); in assay [8], 5.89% (inactive). Also, the inhibition of aggregation in assay [2] was 18.4% (inactive). The nuclei count in assay [2] worked out at 91.5%; in assay [3], 140%. The fluorescence slope in assay [4] is -0.595 (inactive). Further, the NADPH fluorescence slope in assay [5] is -3e-05 (inactive). Moreover, the slope in assay [6] was 0.00569 (inactive).
Take `CC(=O)c1c(C)nn(C(C)CC(=O)O)c1C` (centres undefined): in assay [1], the cell count came out at 784. In addition, the inhibition in assay [1] is -12.6% (inactive); in assay [3], -27.1% (inactive); in assay [7], 8.2% (inactive); in assay [8], 19.7% (inactive). In addition, the inhibition of aggregation in assay [2] was 5.2% (inactive). Also, the nuclei count in assay [2] came out at 114%; in assay [3] it was 99%. In addition, in assay [4], the fluorescence slope is -0.509 (inactive). Also, the NADPH fluorescence slope in assay [5] was -2.6e-05 (inactive). Besides, in assay [6], the slope was 0.00713 (inactive).
On to `CCOC(=O)C1CCCN(C(=O)c2cn(C)c(=O)c3cc(OC)c(OC)cc23)C1` (centres undefined), for which the cell count in assay [1] came to 746. In addition, the inhibition is -16.1% (inactive) in assay [1], 0.3% (inactive) in assay [3], 6.66% (inactive) in assay [7] and 15.1% (inactive) in assay [8]. The inhibition of aggregation in assay [2] is -3.6% (inactive). Moreover, the nuclei count in assay [2] and in assay [3] was 110% each time. In addition, in assay [4], the fluorescence slope was -0.468 (inactive). Moreover, in assay [5], the NADPH fluorescence slope was -1e-06 (inactive). Moreover, the slope in assay [6] is 0.00726 (inactive).
